Source: PubChem BioAssay (NCI)
This is part of a sample that, as a whole, favours compounds with a hit. Of some 83,000 tested, about 20% had one in any assay.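 Note: values are percent growth. 100 is the growth of untreated cells, values between 100 and 0 indicate rising inhibition; between -100 and 0 indicates cell death.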 Values without a mark were called inactive. The source made the active and inactive calls. How the source made its calls: active means growth percent below 10; inactive means the rest.

tested on: HOP-62 NSCLC; assay: NCI-60 one-dose screen, 48 h (100 = growth as untreated, 0 = no growth, -100 = all killed); conditions: 10 µM unless noted

| Compound | growth |
| --- | --- |
| c1csc(C2=NN3C(C2)c2ccccc2OC3c2ccncc2)c1 (centres undefined) | 106% |
| CC1=CC(C)(C)Nc2ccc(Cc3ccc4c(c3)C(C)=CC(C)(C)N4)cc21 | 94.1% |
| CCCCn1c(-c2ccc(C(=O)O/N=C(\N)c3ccc4ccccc4c3)cc2)nc(-c2ccccc2)c1-c1ccccc1 | 91.5% |
| O=C(Nc1ccc(Cl)cc1)c1cc2cc(F)ccc2cc1O | 12.1% |
| Cn1cc(-c2nonc2-c2cn(C)c3ccc(F)cc23)c2cc(F)ccc21 | 45.6% |
| CCN(CC)S(=O)(=O)c1ccc(OC)c(NC(=O)c2[nH]c(C)c3c2CCCCC3=O)c1 | 31.5% |
| COc1cccc(-c2nc3sccn3c2-c2ccnc(NCCCNS(=O)(=O)c3cccc(F)c3)c2)c1 | 33.4% |
| COc1cc(/C=C/c2cc(/C=C/c3ccc(O)c(OC)c3)n(-c3c(C)cccc3C)c(=O)n2)ccc1O | -2.09% (active) |
| COc1cccc(-c2nc(SCC(=O)Nc3ccc(C(=O)/C=C/c4ccc(OC)c(OC)c4)cc3)[nH]c(=O)c2C#N)c1 | 94.1% |
| Cc1cc(C)c2nc3nc(C)cc(C)c3c(N)c2c1 | 33.8% |
| FC(F)(F)c1ccc(-c2cn3nc(-c4c[nH]c5ccc(Br)cc45)sc3n2)cc1 | 99.4% |
| CC(=O)O[C@H]1[C@@H]2OC(=O)C(CSc3ccccc3)[C@@H]2C[C@H]2O[C@]2(C)CC/C=C(\C)CCC[C@@H]1C (some centres undefined) | 101% |
| Cc1cc(C)nc(SC2=C(Nc3ccc(O)cc3)C(=O)N(Cc3ccccc3)C2=O)n1 | 100% [40 µM] |
| COC(=O)c1ccc(Cn2cnc3c(N)ncnc32)cc1 | 97% |
| CCOc1nc(-c2ccccc2)cc2c(O)c(C(=O)O)[nH]c(=O)c12 | 98.2% |
| COc1ccc(Nc2nc(SC)nc(-c3cccc([N+](=O)[O-])c3)c2C#N)cc1 | 44.5% |
| CN(C)[C@@H]1C(=O)C(C(=O)NCc2nc3[nH]cnc(=S)c3[nH]2)=C(O)[C@@]2(O)C(=O)C3=C(O)c4c(O)cccc4[C@@](C)(O)[C@H]3C[C@@H]12 | 18.4% |
| CCOC(=O)c1sc2nc(-c3cccc(O)c3)nc(N3CCOCC3)c2c1C | 68.5% |
| O=C1/C(=C/c2ccccc2)SC(=S)N1CCc1ccc(O)cc1 | 94% |
| OCC(O)c1nc2ccc3[nH]ncc3c2c2c1CCCC2 (centres undefined) | 10.6% |

| Compound | growth |
| --- | --- |
| CC[C@@H]1O[C@H](O[C@@H](c2cnc[nH]2)[C@H](NC(=O)c2nc([C@H](CC(N)=O)NC[C@@H](N)C(N)=O)nc(N)c2C)C(=O)N[C@H](C)[C@H](O)[C@H](C)C(=O)N[C@@H](C(=O)NCCc2nc(-c3nc(C(=O)NCCCCN=C(N)N)cs3)cs2)[C@@H](C)O)[C@H](O[C@@H]2O[C@H](CO)[C@H](O)[C@H](OC(N)=O)[C@@H]2O)[C@H](C)[C@@H]1C | 15.6% |
| COc1cc2c(cc1-c1c(C)noc1C)ncc1nc(C3CCC(F)(F)CC3)n([C@H](C)COC(F)F)c12 | 36.9% |
| O=C1c2c(O)cc(O)cc2-c2c(-c3ccc(O)cc3)oc3cc(O)cc1c23 | 22.1% |
| CCN1CCN(c2nc(NCCNc3ccnc4cc(Cl)ccc34)c3ccccc3n2)CC1 | 24.9% |
| O=S(=O)(Nc1ccc(Br)c(Cl)c1)c1ccc(-c2cnc(C3CC3)o2)cc1 | 32.6% |
| Cc1nn(-c2cc(=O)[nH]c3ccc(Cl)cc23)c(N)c1C#N | 94.9% |
| Clc1ccc2c(NCCCCNc3nc(N4CCOCC4)nc4ccccc34)ccnc2c1 | -9.83% (active) |
| CCOc1nc(-c2ccccc2)cc2c(O)c(C(=O)N/N=C/c3ccc(O)cc3O)[nH]c(=O)c12 | 27.1% |
| O=C(O)c1ccc(NC(=O)c2ccc(-c3cccc([N+](=O)[O-])c3)o2)cc1 | 103% |
| Cc1ccc(NS(=O)(=O)c2ccc(-c3cnc(C4CC4)o3)cc2)cc1C | 33.7% |
| O=c1ccccc(-c2ccc(-c3ccco3)cc2)c1O | 6.97% (active) |
| CC(C)CC1C(=O)N2CCC[C@H]2C2(O)O[C@](NC(=O)C3C=C4c5cccc6[nH]c(Br)c(c56)C[C@H]4N(C)C3)(C(C)C)C(=O)N12 (some centres undefined) | 82.7% |
| C=CC(=O)Nc1cccc(-c2nc(SC)nc(NCCN3CCOCC3)c2C#N)c1 | 99.9% |
| CC(C)c1c(C(=O)c2ccccc2)c(-c2ccccc2)c(-c2ccc(F)cc2)n1CC[C@@H](O)C[C@@H](O)CC(=O)O | 90.1% |
| O=S(=O)(Nc1ccc(NS(=O)(=O)c2ccccc2)c(Cl)c1)c1ccccc1 | 110% |
| O=C(N=Nc1c(O)[nH]c2ccccc12)c1cc(-c2ccccc2)on1 | 102% |
| O=C1NC(=S)NC(=O)C1CC(=O)n1c(-c2ccccc2)nc2ccccc21 | 79.9% |
| Cn1c(O)c(N=NC(=O)c2cc(-c3ccccc3)on2)c2ccccc21 | 102% |
| CN1CCN(Cc2ccc(NC(=O)c3cncc(C#Cc4cncn5ccnc45)c3)cc2C(F)(F)F)CC1 | 81.4% |
